Source: PubChem (National Center for Advancing Translational Sciences (NCATS))
HT1080-NT tox = qHTS for induction of synthetic lethality in tumor cells producing 2HG: qHTS for the HT-1080-NT fibrosarcoma cell line; hit rate 1.6% among 360,000; AID 686970, 2013; Potency, µM (top dose mostly 46.1 µM), for the others: at the highest dose activity, negative = less viability, usual class: cytotoxic; HT-1080-NT fibrosarcoma viability, CellTiter-Glo ATP luminescence, 48 h;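 also: NT is the 2HG producing partner of a matched IDH1 knockdown line; potency is read from the fitted curve at half-maximal effect; 0% = DMSO-treated cells and -100% = media-only wells without cells; nearly all actives have a fitted effect of over 55% in size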
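A 48-hour cytotoxicity screen used HT-1080-NT cells plated 2 hours before compound delivery. ATP-based CellTiter-Glo luminescence measured viability, normalized to DMSO and no-cell controls.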
IL1B secr inh = qHTS for Inhibitors of Inflammasome Signaling: IL-1-beta AlphaLISA Primary Screen; THP-1 LPS/ATP IL-1B secretion, AlphaLISA, 16 h; active compounds read low; activity change, % at 57.5 µM; hit rate 4.7% among 360,000; in the data active = activity change below about -50%; inconclusive = mostly about -30% to -49%
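THP-1 cells pretreated 1 hr with compounds (up to 57.5 uM final), then stimulated with LPS (250 ng/mL final) plus ATP (1.25 mM final); secreted IL-1B measured by AlphaLISA after 16 hr, decreased signal indicating inhibition.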
HT1080 IDH1KD tx = qHTS for induction of synthetic lethality in tumor cells producing 2HG: qHTS for the HT-1080-IDH1KD cell line; HT-1080 IDH1 knockdown viability, ATP luminescence, 48 h; Potency, µM (titrated, usually from 46.1 µM), without a hit: at the highest dose activity, negative = toxicity, hits mostly cytotoxic; hit rate 2% among 360,000; AID 686971, 2013;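 also: potency is read from the fitted curve at half-maximal effect; 0% = DMSO wells and -100% = cell-free medium wells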
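Cytotoxicity counter-line: IDH1KD HT-1080, 48 h, CellTiter-Glo. Curves classed by r2, magnitude and activity.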
uPA generation = qHTS for Inhibitors of Cell Surface uPA Generation; cell surface uPA generation assay, qHTS; Potency, µM (highest dose often 38.3 µM), for the others: at the highest dose activity change, negative = inhibition, hits mostly inhibitors; hit rate 0.31% among 330,000; active = well fitted inhibition curve with a large enough effect; inconclusive = small, poorly fitted or top-dose-only effect; inactive = no such curve, though single readings can be large or run the other way; tested in mouse RAW 264.7 cells; also: potency is read from the fitted curve at half-maximal effect; nearly all actives have a fitted effect of over 55% in size
DT40 TDP1 CPT = qHTS for Inhibitors of human tyrosyl-DNA phosphodiesterase 1 (TDP1): qHTS in cells in presence of CPT; chicken DT40 Tdp1-/-;hTDP1 cells + 20 nM CPT, ATP luminescence, 48 h; Potency, µM (titrated, usually from 46.2 µM), without a hit: at the highest dose activity change, negative = growth inhibition, hits mostly inhibitors; hit rate 12% among 420,000; also: potency is read from the fitted curve at half-maximal effect; nearly all actives have a fitted effect of over 55% in size
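Chicken DT40 Tdp1-/- cells stably complemented with human TDP1 were seeded at 400 cells/well in medium containing 20 nM camptothecin, exposed to pin-transferred compounds, and grown at 37 °C for at least 48 hr. Viability was read as ATP luminescence.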
DT40 TDP1 no CPT = qHTS for Inhibitors of human tyrosyl-DNA phosphodiesterase 1 (TDP1): qHTS in cells in absence of CPT; DT40 Tdp1-/- hTDP1 cells, no CPT, ATP luminescence, 48 h; Potency, µM (highest dose often 46.2 µM), inactives show at the highest dose activity change, negative = growth inhibition, actives largely listed as inhibitors; hit rate 15% among 420,000; also: potency is read from the fitted curve at half-maximal effect; nearly all actives have a fitted effect of over 55% in size
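Luminescent ATP content (CellTiter-Glo) served as the growth readout. Knockout chicken DT40 cells expressing human TDP1 were exposed to compounds without camptothecin for a minimum 48 hr at 37 °C.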
An asterisk follows results filed as active; ? = inconclusive; . = not tested or not shown; [ ] = remark or other dose. Rows were chosen to be rich in hits. Some 19% of all compounds tested hit in one or more screens of this group. Unless noted, calls follow the shape of the dose curve; as a rule, active = well fitted curve in the direction sought with a large enough effect; inconclusive = small, poorly fitted or top-dose-only effect, or another doubt; inactive = no such curve, though single readings can be large; an effect the other way counts as inactive or inconclusive. Unless noted, % is scaled to controls: 0 for no effect and ±100 for the full control effect.

SMILES	HT1080-NT tox	IL1B secr inh	HT1080 IDH1KD tx	uPA generation	DT40 TDP1 CPT	DT40 TDP1 no CPT
COc1ccc(NC(=O)CSc2ccc3nc(-c4ccccc4)cn3n2)c(OC)c1	.	.	.	.	11.6µM*	9.2µM*
Cc1cccc(N2CCN(c3ccc4cc(S(=O)(=O)N5CCC(C)CC5)ccc4n3)CC2C)c1 (configuration not stated)	.	.	.	.	-17.0%	-23.9%
O=C(NCCCNC(=O)c1ccccc1F)c1ccco1	7.7%	-12.1	10.5%	-1.0%	3.5%	-7.1%
O=C(CN1CCN(c2cccc(C(F)(F)F)c2)CC1)N(C1CCCC1)C1CCS(=O)(=O)C1 (configuration not stated)	4.4%	7.7	3.9%	5.0%	?	?
Cc1ccccc1C(=O)NN1C(=O)CSC1=S	0.7%	-0.6	2.9%	1.4%	-0.9%	6.8%
COc1cccc(N2C(=O)CSC23C(=O)N(CC(=O)Nc2cccc(Cl)c2)c2ccccc23)c1 (configuration not stated)	.	.	.	.	18.4µM*	?
CC1=C(C(=O)N2CCOCC2)CC(CC(=O)NCCc2ccccn2)C(=O)N1Cc1ccccc1 (configuration not stated)	8.7%	0.0	19.9%	.	-2.3%	1.8%
Cc1ccc2[nH]c(=O)c(CN(Cc3ccco3)Cc3nnnn3Cc3ccccc3)cc2c1	.	.	.	.	?	15.8µM*
COc1ccc(C(=O)CNc2ccccc2C#N)cc1	0.9%	-9.5	-9.1%	0.6%	?	20.6µM*
Cc1c(Cl)cccc1NC(=O)CSc1nc(=O)n(CCCN2CCOCC2)c2c1CCCC2	-3.2%	?	2.1%	.	-26.8%	?
CCOc1ccc(C(C(=O)NCC2CCCO2)N(C(=O)c2snc(C(N)=O)c2N)c2ccccc2F)cc1 (configuration not stated)	3.2%	-71.9*	-6.0%	1.2%	20.6µM*	?
Cc1nc2c(c(C)c1CCC(=O)Nc1ccc(F)cc1)c(=O)n(C)c(=O)n2C	.	.	.	.	?	13µM*
CC(=O)NC(c1ccco1)c1cc(Cl)c2ccc(Cl)nc2c1O (configuration not stated)	.	.	.	-17.2%	.	.
CSc1ncnc2c1ncn2CCCNCc1ccccn1	6.3%	13.2	17.8%	.	3.5%	1.3%
O=C1CCOc2cc(OCc3ccccc3)ccc21	2.1%	-0.5	7.9%	.	6.9%	-9.3%
CCOc1ccc(Nc2oc(-c3ccccc3Cl)nc2C#N)cc1	-26.2%	-0.4	-28.5%	.	-29.3%	?
Cc1ccc(S(=O)(=O)c2nc(-c3ccccc3Br)oc2N(C)C)cc1	-23.0%	14.9	?	-8.5%	20.6µM*	?
CCCCC1Cc2[nH]c(=S)[nH]c(=O)c2C(c2ccc3ccccc3c2)O1 (configuration not stated)	?	19.7	?	.	?	?
COc1cccc(CNS(=O)(=O)c2ccc(S(=O)(=O)N3CCCC3)cc2)c1	-0.6%	0.0	-3.6%	-1.4%	-3.3%	-22.6%
CCCS(=O)(=O)NCCc1cc2ccc(C)cc2[nH]c1=O	6.7%	0.0	-0.1%	-0.2%	6.4%	2.0%
O=C1[C@H]2[C@@H](c3ccc(F)cc3)N3C(=O)N(c4cccc(Cl)c4)C(=O)[C@@]3(Cc3ccccc3)[C@H]2C(=O)N1C1CCCCC1	-19.4%	-50.4*	-2.8%	1.2%	?	?
COc1cc(OC)cc(C(=O)NCC(=O)N2CC=C(c3ccccc3)CC2)c1	16.4µM*	14.3	13µM*	4.47µM*	3.26µM*	4.61µM*
Cc1ccc2c(=O)cc(C(=O)Nc3sc4c(c3C(=O)NCC3CCCO3)CCC4)oc2c1 (configuration not stated)	.	.	.	.	-15.2%	-16.4%
CCCC(C(=O)NNC(=O)c1cc(C)oc1C)c1ccccc1 (configuration not stated)	0.0%	1.3	16.2%	-0.5%	-7.0%	-24.4%
O=C(CC(C(=O)NCc1ccccc1)c1nc2ccccc2c(=O)[nH]1)NCc1ccccc1 (configuration not stated)	-3.9%	10.3	-6.8%	10.6%	?	-1.4%
SMILES	HT1080-NT tox	IL1B secr inh	HT1080 IDH1KD tx	uPA generation	DT40 TDP1 CPT	DT40 TDP1 no CPT
O=C(c1ccccc1)c1ccc(Oc2ccc([N+](=O)[O-])cc2[N+](=O)[O-])cc1	14.6µM*	-95.4*	11.6µM*	-15.0%	?	?
COc1ccc(NC(=O)C2CCCN(S(=O)(=O)c3ccc(Cl)cc3)C2)cc1OC (configuration not stated)	-12.8%	8.7	-8.9%	-3.5%	-24.5%	-19.3%
FC(F)(F)c1ccccc1-c1nc(NC2CC2)c2ccccc2n1	.	.	.	.	-5.4%	-27.3%
COc1ccc([C@H]2CC(=O)C=C(c3cccc(Br)c3)C2)cc1OC	-27.7%	-14.2	-28.5%	-27.9%	?	13µM*
CCN1C(=O)[C@H]2[C@@H](c3ccc(-c4ccc(Cl)c(Cl)c4)cc3)N[C@@](C)(C(=O)OC)[C@H]2C1=O	-9.2%	-24.7	-0.1%	6.0%	8.2µM*	8.2µM*
CCCn1c(N2CCC(Cc3ccccc3)CC2)nc2c1c(=O)[nH]c(=O)n2C	?	-5.2	?	-11.7%	?	?
CCOc1ccc(/C=C/c2nc(C#N)c(Nc3ccc(OCC)cc3)o2)cc1	.	.	.	.	23.1µM*	23.1µM*
O=C(c1ccc(Cl)cc1)C1CCCN(Cc2cnn(-c3ccccc3)c2)C1 (configuration not stated)	?	-98.2*	?	-2.2%	?	?
CN(C)/C=N/c1nc2nccc(-c3cccc(Cl)c3)n2n1	3.0%	-51.7*	7.8%	-7.6%	?	-3.7%
O=C(c1ccc2nc(-c3ccccc3)c(-c3ccccc3)nc2c1)N1CCCCC1	0.0%	?	-0.2%	2.3%	?	16.4µM*
Oc1c(C(Nc2nc3ccccc3s2)c2ccco2)ccc2cccnc12 (configuration not stated)	-29.8%	-99.2*	?	-5.5%	3.66µM*	5.17µM*
COc1cc(CNC(=O)c2ccc3nc(CCc4ccccc4)oc3c2)cc(OC)c1OC	.	.	.	.	20.6µM*	20.6µM*
CC(C)C(N)c1csc(Nc2ccc(S(C)(=O)=O)cc2)n1 (configuration not stated)	7.6%	-26.3	3.1%	.	6.8%	0.0%
O=C(Nc1ccc2c(c1)CCCN2C(=O)c1cccs1)c1ccccc1	?	-17.4	?	-3.0%	16.4µM*	13µM*
Cc1cc(C)cc(NC(=O)N2CCC(CN3CCCCCC3)CC2)c1	.	.	.	.	-50.2%	?
CC(C)(C)c1cc(C(=O)NN)n(Cc2ccc(F)cc2)n1	-2.1%	44.3	-2.4%	1.1%	-19.8%	-18.2%
COC(=O)c1ccc(Cn2c(C)c(C(=O)Nc3cccc(Oc4ccccc4)c3)sc2=O)o1	1.1%	?	-19.3%	.	?	?
